Measured values taken from PubChem BioAssay AID795 (NMMLSC, 2007).
Among all 24,000 compounds or so, about 130 (0.54%) were called active. Shown is part of a subset that was picked to be rich in actives. Unmarked numbers belong to inactive results.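 How the source made its calls: active means side scatter shift above 30%; inactive means the rest.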 Square brackets hold non-standard residues; d marks the D form. Peptide text beside a SMILES is read from it. ξ: configuration not given here. ξV = CC(C)C(N)C(=O)O

Assay: activators of LNCaP prostate cell differentiation, primary screen, flow cytometry side scatter (AID 795);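 further: androgen-responsive LNCaP prostate cancer cells in charcoal-stripped serum medium; percent of cells past a gate set so DMSO wells show 10% shift; higher shift means more granular cells and more differentiation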
Details: 4 d, at 10 µM, active compounds read high

**Q.** For `CCOC(=O)c1c(N)c(C#N)nn1-c1ccccc1C(=O)OC`, which side scatter shift is on record?
**A.** 6%

**Q.** With `COc1cccc(OCC(=O)Nc2ccccc2C(N)=O)c1` as the compound, how does the side scatter shift read?
**A.** 9%

**Q.** Which side scatter shift does the source give for `CCc1c(C)nc(N2CCN(Cc3ccccc3)CC2)[nH]c1=O` here?
**A.** 8%

**Q.** Which side scatter shift does the source give for `Cc1cccc(CSc2nnc(Cn3c(=O)sc4ccccc43)n2C)c1` here?
**A.** 9%

**Q.** For `COc1ccccc1-n1cnc2cc(NS(=O)(=O)c3ccccc3)ccc21`, which side scatter shift is on record?
**A.** 11%

**Q.** For `CCOC(=O)c1nc(-c2ccc3c(c2)OCO3)[nH]c1C`, which side scatter shift is on record?
**A.** 7%

**Q.** With `Cc1ncn(C23CC4CC(CC(O)(C4)C2)C3)n1` as the compound, how does the side scatter shift read?
**A.** 9%

**Q.** Which side scatter shift does the source give for `O=C(CCCn1c(SCC(=O)c2ccc(F)cc2)nc2ccccc2c1=O)NCc1ccco1` here?
**A.** 8%

**Q.** With `CCOc1ccccc1NC(=O)c1cc(S(=O)(=O)N2CCC3(CC2)OCCO3)ccc1F` as the compound, how does the side scatter shift read?
**A.** 7%

**Q.** Which side scatter shift does the source give for `CCn1c(SCC(=O)Nc2ccc3c(c2)OCCO3)nc2c(c1=O)SC(C)C2` (stereo not given) here?
**A.** 8%

**Q.** Which side scatter shift does the source give for `O=C(COC(=O)c1ccccc1C(=O)c1ccccc1)c1ccco1` here?
**A.** 7%

**Q.** Which side scatter shift does the source give for `CCN(CC)CCCNC(=O)c1cc(-c2cccc(Cl)c2)on1` here?
**A.** 33% (active)

**Q.** For `Cc1nc(NC(=O)C23CCC(C)(C(=O)O2)C3(C)C)sc1C` (stereo not given), which side scatter shift is on record?
**A.** 4%

**Q.** Which side scatter shift does the source give for `CCN(c1ccc2c(c1)OCO2)S(=O)(=O)c1cc(Br)cc2c1N(C(=O)C1CC1)CC2` here?
**A.** 6%

**Q.** With `Cc1c(NC(=O)C(C)OC(=O)c2cc3c4ccccc4n(C)c3s2)c(=O)n(-c2ccccc2)n1C` (stereo not given) as the compound, how does the side scatter shift read?
**A.** 7%

**Q.** With `Cc1cccn2c(=O)c3cc(C#N)c(=O)n(CCCN4CCOCC4)c3nc12` as the compound, how does the side scatter shift read?
**A.** 4%

**Q.** Which side scatter shift does the source give for `CCOc1ccc(NC(=O)N(CCC(C)C)C(C)c2ccco2)cc1` (stereo not given) here?
**A.** 7%

**Q.** For `CCCN1CCN(CCCNC(=O)CN2C(=O)COc3ccccc32)CC1`, which side scatter shift is on record?
**A.** 7%

**Q.** For `CC(=O)NC(C)c1nc2ccccc2n1Cc1ccccc1F` (stereo not given), which side scatter shift is on record?
**A.** 7%

**Q.** For `C=CCn1c(=N)n(CC(O)COc2ccc(OC)cc2)c2ccccc21` (stereo not given), which side scatter shift is on record?
**A.** 8%

**Q.** Which side scatter shift does the source give for `CC(CCc1ccccc1)NC(=O)c1ccc(Br)o1` (stereo not given) here?
**A.** 5%

**Q.** Which side scatter shift does the source give for `CCCS(=O)(=O)N1CCN(C(=O)c2cccs2)CC1` here?
**A.** 14%

**Q.** Which side scatter shift does the source give for `CCC(C)Sc1nnc(-c2c[nH]c3ccccc23)n1CCOC` (stereo not given) here?
**A.** 6%

**Q.** With `CC(C)Nc1nc(N(c2ccccc2)c2ccccc2)nc(-n2ccnc2)n1` as the compound, how does the side scatter shift read?
**A.** 10%

**Q.** With `Cc1nnc(C)n1/N=C/c1ccc(C(C)C)cc1` as the compound, how does the side scatter shift read?
**A.** 18%

**Q.** Which side scatter shift does the source give for `O=C(c1ccc(=O)[nH]c1)N(Cc1ccco1)C1(C(=O)NC2CCCCC2)CCCCC1` here?
**A.** 1%

**Q.** Which side scatter shift does the source give for `COCCCNC(=O)c1ccc(CNS(=O)(=O)c2ccc(NC(C)=O)cc2)cc1` here?
**A.** 15%

**Q.** With `O=C(NCCCN1CCOCC1)c1cc(-c2ccc(Cl)cc2)on1` as the compound, how does the side scatter shift read?
**A.** 8%

**Q.** With `CC(NC(=O)COc1ccccc1)C(=O)NC1=NCCS1` (stereo not given) as the compound, how does the side scatter shift read?
**A.** 13%

**Q.** Which side scatter shift does the source give for `Cc1ccc(N2C(=O)c3oc4ccccc4c(=O)c3C2c2cccnc2)nc1` (stereo not given) here?
**A.** 3%

**Q.** With `Cn1c(=O)cc(SCC(=O)N2CCCC2)c2cc(Cl)ccc21` as the compound, how does the side scatter shift read?
**A.** 9%

**Q.** With `Cc1nc2ccc(NC(=O)N3CCC(c4ccccc4)C3)cc2nc1C` (stereo not given) as the compound, how does the side scatter shift read?
**A.** 11%

**Q.** With `CC(=O)NC(C(=O)NCC(N)=O)C(C)C` (stereo not given) (Ac-[ξV]-Gly-NH2) as the compound, how does the side scatter shift read?
**A.** 7%

**Q.** Which side scatter shift does the source give for `CC1=C(C(=O)Nc2ccccc2)C(c2cccs2)C(C#N)=C(SCC#N)N1` (stereo not given) here?
**A.** 4%

**Q.** For `O=C(NCCN1CCOCC1)c1ccc2c(c1)ncn2C1CCCC1`, which side scatter shift is on record?
**A.** 8%

**Q.** Which side scatter shift does the source give for `O=C(CNS(=O)(=O)c1ccc(Br)s1)NCc1ccc2c(c1)OCO2` here?
**A.** 9%

**Q.** With `COc1ccc(OCc2ccc(-c3nc4ccccc4c(=O)n3N)o2)cc1` as the compound, how does the side scatter shift read?
**A.** 6%

**Q.** With `COc1ccc(N=Cc2c(O)[nH]c3ccccc23)cc1OC` as the compound, how does the side scatter shift read?
**A.** 15%

**Q.** Which side scatter shift does the source give for `Cc1nc2ccccc2c2oc(C(=O)NCC3CCCO3)cc12` (stereo not given) here?
**A.** 11%

**Q.** With `N#CC1=C(N)C(C#N)(C#N)[C@H](c2ccsc2)[C@H]2COCC=C12` as the compound, how does the side scatter shift read?
**A.** 9%

**Q.** Which side scatter shift does the source give for `O=C(C1CC1)N1CCN=C1SCc1ccc(Cl)cc1` here?
**A.** 11%

**Q.** Which side scatter shift does the source give for `COc1ccc(OC)c(N=Cc2c(O)[nH]c3ccccc23)c1` here?
**A.** 48% (active)

**Q.** Which side scatter shift does the source give for `CCCN1CCN(C(=O)Cn2ncc3ccccc32)CC1` here?
**A.** 6%

**Q.** For `CCOC(=O)N1CCC(Nc2c(NCCN3CCN(c4cccc(Cl)c4)CC3)c(=O)c2=O)CC1`, which side scatter shift is on record?
**A.** 16%

**Q.** With `CCOC(=O)N1CCC(NC(=O)c2cnn3ccccc23)CC1` as the compound, how does the side scatter shift read?
**A.** 2%

**Q.** Which side scatter shift does the source give for `CCCSc1nc2c(c(=O)[nH]c(=O)n2C)n1CCc1ccccc1` here?
**A.** 9%

**Q.** For `COc1cccc(NC(=O)Nc2nnc(N3CCCCC3C)s2)c1` (stereo not given), which side scatter shift is on record?
**A.** 6%

**Q.** For `Cc1ccc(C(=O)N(CN2CCCC2=O)c2ccc(F)cc2)cc1`, which side scatter shift is on record?
**A.** 15%

**Q.** For `COc1nc(Oc2ccc(=O)n(C)n2)nc(N(C)C)n1`, which side scatter shift is on record?
**A.** 10%

**Q.** With `Cc1cc(C)c(C)c(S(=O)(=O)Nc2ccc(O)cc2)c1C` as the compound, how does the side scatter shift read?
**A.** 3%

**Q.** Which side scatter shift does the source give for `CCOC(=O)CNC(=O)CN1C(=O)CCSc2ccccc21` here?
**A.** 7%

**Q.** Which side scatter shift does the source give for `CCOC(=O)Nc1ccccc1N1C(=O)c2ccccc2C1=O` here?
**A.** 8%

**Q.** With `Cc1cc(C(=O)NCCCc2ccccc2)no1` as the compound, how does the side scatter shift read?
**A.** 4%

**Q.** For `C/C(=N\O)C1(C)N(O)C(C)(C)C(c2ccc(Br)cc2)=[N+]1[O-]` (stereo not given), which side scatter shift is on record?
**A.** 11%

**Q.** For `CC1(C)CN=C(N2CCN(c3ncnc4sc5c(c34)CCCC5)CC2)S1`, which side scatter shift is on record?
**A.** 4%

**Q.** Which side scatter shift does the source give for `COc1ccccc1NC(=O)CSc1nnc(Cc2cccn2C)n1-c1ccc(F)cc1` here?
**A.** 14%

**Q.** Which side scatter shift does the source give for `O=C(NCc1cccnc1)c1ccc(CS(=O)(=O)c2ccc(Br)cc2)o1` here?
**A.** 4%

**Q.** With `Cc1noc(C)c1S(=O)(=O)N1CCCC(C(=O)Nc2nccs2)C1` (stereo not given) as the compound, how does the side scatter shift read?
**A.** 13%

**Q.** Which side scatter shift does the source give for `Cc1ccsc1C(C(=O)NC1CCCCC1)N(C(=O)Cc1cccs1)C1CC1` (stereo not given) here?
**A.** 9%

**Q.** With `CC1C=CCC2C(=O)N(c3cccc(C(=O)N4CCCCCC4)c3)C(=O)C12` (stereo not given) as the compound, how does the side scatter shift read?
**A.** 3%

**Q.** For `Cc1ccc2nc3n(c(=O)c2c1)CCC3`, which side scatter shift is on record?
**A.** 8%

**Q.** For `Cn1c(=O)cc(OCCCC(=O)N2CCN(Cc3ccc4c(c3)OCO4)CC2)c2ccccc21`, which side scatter shift is on record?
**A.** 12%

**Q.** Which side scatter shift does the source give for `Cc1ccc(N(C(=O)CC2NC(=O)NC2=O)C2(C(=O)NC3CCCC3)CCCCC2)cc1` (stereo not given) here?
**A.** 0%

**Q.** For `CC(C)C[C@H](NC(=O)Nc1cccc(C(F)(F)F)c1)C(=O)O`, which side scatter shift is on record?
**A.** 12%

**Q.** With `O=C(O)CCC(=O)Nc1ccc(N2CCOCC2)cc1` as the compound, how does the side scatter shift read?
**A.** 6%
